High-throughput results (PubChem)
Shown are actives, neighbours in structure and some others; about 8.1% of the full set was active somewhere.
ClpP mod – qHTS Assay for Activators of ClpP | ATP-dependent Clp protease proteolytic subunit (Bacillus subtilis (strain 168)), P80244 | purified B. subtilis ClpP, FRET peptide cleavage, 20 min | Potency, µM (doses to about 57.5 µM) | actives 1.9% (n = 340,000) | AID 651965, 2013; active = well fitted falling curve with a large enough effect; inconclusive = small, poorly fitted or top-dose-only effect; inactive = no such curve, though single readings can be large or run the other way; note: the source files actives as falling curves though it sought activators and does not explain the sign; nearly all actives have a fitted effect of over 65% in size
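Purified B. subtilis ClpP, 10 microg/mL final in Tris/HCl pH8 with KCl, BSA, glycerol and Tween-20, cleaved an Abz/nitrotyrosine-quenched decapeptide. Fluorescence (ex 320, em 430) was read at 0 and 20 min at room temperature. Delta was normalized to 5.8 microM ADEP and DMSO/no-enzyme controls.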
Sfp inh – qHTS Assay for Inhibitors of Bacillus subtilis Sfp phosphopantetheinyl transferase (PPTase); Biochemical Sfp PPTase activity, qHTS; Potency, µM, usual class: inhibitors; actives 3.5% (n = 310,000);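 note: the enzyme is Sfp with the accession as filed and its product quenches rhodamine fluorescence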
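Reaction rates are the 30-min fluorescence difference (ex 525, em 598 nm) in wells containing 15 nM Sfp, 5 uM rhodamine-CoA and 12.5 uM BHQ-2-YbbR at pH 7.6 with 10 mM MgCl2.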
Gal4-VP16 FLuc – VP16 counterscreen qHTS for inhibitors of ROR gamma transcriptional activity; Potency, µM (doses to about 53.6 µM), most hits filed as inhibitors; AID 2546, 2010; Drosophila S2 Gal4-VP16 UAS-luciferase, luminescence, 20 h; actives 3.5% (n = 310,000);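 note: Gal4-VP16 expression switched on by copper sulfate through the metallothionein promoter; nearly all actives have a fitted effect of over 50% in size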
PINK1 modulator – A Quantitative High throughput Screen to Identify Chemical Modulators of PINK1 Expression | actives 0.2% (n = 410,000) | AID 624263, 2012 | PINK1 immunofluorescence, high-content cytometry, 24 h | Potency, µM (top dose mostly 76.6 µM), usual class: activators; active = well fitted activation curve with a large enough effect; inconclusive = small, poorly fitted or top-dose-only effect; cell line not stated here; note: nearly all actives have a fitted effect of over 65% in size
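Stable cell line treated 24 h with compounds at 5 concentrations (CCCP controls), then fixed and immunostained for PINK1 plus nuclear and cell stains; PINK1 immunofluorescence quantified by laser-scanning microplate cytometry.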
RORg inh – qHTS for inhibitors of ROR gamma transcriptional activity; Potency, µM (doses to about 53.6 µM), hits mostly inhibitors; Drosophila S2 Gal4-RORgamma UAS-luciferase reporter, 20 h; actives 5.4% (n = 310,000); AID 2551, 2010; Nuclear receptor ROR-gamma (Mus musculus), P51450; note: nearly all actives have a fitted effect of over 60% in size
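A Gal4/UAS one-hybrid system in insect cells: metallothionein-promoter Gal4–ROR gamma fusion plus Photinus luciferase reporter. Copper sulfate 700 uM final, 20 hr ambient incubation, luminescent detection after 10 min with reagent.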
Epigenetic derep – Quantitative High-Throughput Screen for Regulators of Epigenetic Control; murine LDR cells, GFP reporter derepression, 30 h; Potency, µM (series often up to 53.9 µM), most hits filed as activators; actives 0.2% (n = 280,000); note: nearly all actives have a fitted effect of over 60% in size
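In this reporter-derepression format, murine cells bearing a silenced integrated CMV-GFP locus incubate with test compound (30 h, 37 C), then are washed and imaged; fluorescent objects of 20–120 um count as induced cells.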
Hits are given with their value; n = inactive; u = inconclusive; x = not tested or not shown; ! = not active in a repeat; [ ] = another dose, or the depositor's remark. Unless noted, calls come from the whole dose curve; as a rule, active = well fitted curve in the direction sought with a large enough effect; inconclusive = small, poorly fitted or top-dose-only effect, or another doubt; inactive = no such curve, though single readings can be large; an effect the other way counts as inactive or inconclusive.

SMILES	ClpP mod	Sfp inh	Gal4-VP16 FLuc	PINK1 modulator	RORg inh	Epigenetic derep
COc1ccc(CNC(=O)/C=C\c2ccc3[nH]cc(CCN(C)C)c3c2)cc1	x	n	n	x	n	n
CCSc1cc(C2C(C#N)=C(N)Oc3n[nH]c(C)c32)c(C)o1 (stereo unspecified)	n	n	u	n	11µM	n
O=C(NCc1ccccc1)c1cccc(Nc2nc3ccccc3n3nnnc23)c1	u	x	x	n	x	n
CN1C(=O)C(=Cc2ccc(N3CCOCC3)c([N+](=O)[O-])c2)C(=O)N(C)C1=O	x	22µM	n	x	n	n
Cc1cc(OCC(=O)NC2CCS(=O)(=O)C2)c2c3c(c(=O)oc2c1)CCC3 (stereo unspecified)	3.16µM	n	n	n	n	n
CCOC(=O)c1ccc(N2CCN(c3ccccc3F)CC2)c(NC(=O)Nc2ccc(Cl)c(Cl)c2)c1	u	x	x	n	x	n
Cc1o[nH]c(=O)c1CC(N)C(=O)O (stereo unspecified)	x	x	x	x	x	n
CCOC(=O)c1ncc2[nH]c3ccc(OCc4ccccc4)cc3c2c1COC	x	n	4.5µM	x	n	n
CCN(CC)c1ccc(N=Cc2c(O)n(Cc3ccccc3)c(=O)[nH]c2=O)cc1	n	n	n	n	n	13µM
Cc1ccc(C)c(S(=O)(=O)c2nnn3c2nc(N2CCCC2)c2sccc23)c1	u	x	x	n	x	n
O=c1[nH]c(=S)n(Cc2ccc(F)cc2)c(O)c1/C=N/N1CCCCC1	n	n	u	n	11.2µM	n
COc1ccc(C(CC(=O)N2CCC3(CC2)OCCO3)NS(=O)(=O)c2ccc(F)cc2)cc1 (stereo unspecified)	22.4µM	n	n	n	n	n
CCCCC/C=C\C/C=C\C/C=C\C/C=C\CCCC(=O)NCCCl	x	32µM	n	x	n	n
CN(C)c1ccc(/C=C2/C(=O)NC(=O)N(Cc3ccco3)C2=O)cc1	n	n	n	n	n[10 µM]	n
C=C(C)Cn1c(-c2cccc([N+](=O)[O-])c2)n[nH]c1=S	x	n	n[10 µM]	n	7.1µM	n
C=CC(=O)OCC(C)C	x	x	n	x	n	x
Cn1c2ccccc2c2cnn(CC(=O)N3CCC4(CC3)OCCO4)c(=O)c21	x	n	n	x	n	n
C/C(O)=C(/C#N)C(=O)Nc1cc(Br)ccc1Br	x	n	n	x	n	u
COc1ccccc1C(=O)Nc1ccc2nc(SCC(=O)N3CCCc4ccccc43)sc2c1	10µM	x	x	n	x	n
CS(=N)(=O)CC[C@@H](N)C(=O)O (stereo partly specified)	x	n	n	x	n	n
Cc1ccc2cc3c(ccc4ccccc43)c3c2c1CC3	x	50µM	x	x	x	n
NC(N)=NCCC[C@H](N)C(=O)O	x	u	n	x	n	n
CN1C(=O)C(=Cc2ccc(SC3CCCCC3)o2)C(=O)N(C)C1=O	x	56µM	n	n	n	n
O=C1NC(=S)N(Cc2ccco2)C(=O)/C1=C\c1cccs1	x	20µM	n	x	n	n
COc1cc2c(cc1OC)-c1c3c(cc4c1[C@@H](C2)N(C)CC4)OCO3	n	n	13µM	n	u	n
SMILES	ClpP mod	Sfp inh	Gal4-VP16 FLuc	PINK1 modulator	RORg inh	Epigenetic derep
C=C(C)C(=O)CP(=O)(OCC)OCC	x	n	n	x	u	n
CC12CCC3c4ccc(OC(=O)N(CCCl)CCCl)cc4CCC3C1CCC2O (stereo unspecified)	n	x	x	u	x	x
CN1C(=O)C(=Cc2ccc(N3CCCCC3)o2)C(=O)N(C)C1=S	n	56µM	n	n	n	n
CCOc1cc(C=C2C(=O)NC(=S)NC2=O)ccc1O	x	x	x	n	x	x
CN1CCC(OC(=O)Cc2ccccc2)CC1	n	n	n	n	n	n
CC(C)=CCCC1(C)C=Cc2c(O)c3c(c(CC=C(C)C)c2O1)OC12C(=CC4CC1C(C)(C)OC2(C/C=C(/C)C(=O)O)C4=O)C3=O (stereo unspecified)	x	n	5µM	x	3.2µM	n
c1ccc(CCN2CCCCC2)cc1	n	x	x	x	x	x
O=c1[nH]/c(=C\c2ccc(N(CCCl)CCCl)cc2)c(=O)[nH]/c1=C\c1ccc(N(CCCl)CCCl)cc1	n	x	x	n	x	x
C[C@H]1O[C@H](O[C@H]2[C@H](O)[C@@H](O)[C@@H](O)[C@H](O)[C@@H]2O)[C@@H](N)C[C@@H]1NC(=N)C(=O)O	x	u	n	n	n	n
CCCCC/C=C\C/C=C\C/C=C\C/C=C\CCCC(=O)O	x	63µM!	u	n	u	u
CCOC(=O)c1cc(CC)sc1/N=C/C1C(=O)NC(=S)NC1=O	x	17.8µM	n	n	n	n
Cc1nccc2c1[nH]c1ccc(Br)cc12	n	x	x	n	x	x
CC(CCC(=O)O)C1CCC2C3CC[C@H]4CC(O)CC[C@@]4(C)C3CC[C@@]12C (stereo partly specified)	x	n	n	x	n	n
Nc1ccc2c(c1)Cc1ccccc1-2	11.2µM	n	n	n	n	n
Cn1cc(C(=O)N2CCC3(CC2)OCCO3)c2c3ccccc3n(C)c2c1=O	14µM	n	n	n	n	n
CC(Cc1ccc(C(C)(C)C)cc1)CN1CC(C)OC(C)C1 (stereo unspecified)	x	n	n	x	n	x
CC(=O)OC[C@]12CCC(C)=C[C@H]1O[C@@H]1[C@H](O)[C@@H](OC(C)=O)[C@@]2(C)[C@]12CO2	n	n	0.0016µM	n	0.032µM	n
CCc1c(C(=O)OC)ncc2[nH]c3cc(OC)c(OC)cc3c12	x	n	x	x	x	n
CC1C(=O)OC2O[C@]3(C)CC[C@H]4C(C)CCC1[C@]24OO3 (stereo partly specified)	x	n	n	x	n	n
Cc1ccccc1C1=NCC(=O)N(CC(=O)NCc2ccco2)c2sc3c(c21)CCCC3	n	50µM	13µM	x	u	n
CCCCn1c(N)c(C(=O)NCc2cccs2)c2nc3ccccc3nc21	25µM	n	n	n	n	u
COP(=S)(OC)Oc1ccc(S(=O)(=O)N(C)C)cc1	x	35µM	n	x	n[10 µM]	x
Cn1c(C(=O)N2CCC3(CC2)OCCO3)cc2c(=O)n(C)c3ccccc3c21	n	n	n[0.365 µM]	n	n	n
C[C@]12CC[C@@H](O)CC1CCC1C2CC[C@]2(C)C(=O)CC[C@@H]12 (stereo partly specified)	x	x	x	x	x	n
CCN(CC)c1ccc(/C=C2/C(=O)NC(=O)N(Cc3ccco3)C2=O)cc1	n	50µM	n	n	n	n
CC[C@@]1(O)C(=O)OCc2c1cc1n(c2=O)Cc2cc3c(NC(=O)CN)cccc3nc2-1	n	56µM	n	n	n	n
CC(N)C(O)c1ccc(O)c(O)c1 (stereo unspecified)	x	n	n	x	n	n
Cc1ccc(N2C(=O)NC(=O)/C(=C\c3cc(C)n(-c4sc5c(c4C#N)CCCC5)c3C)C2=O)cc1	x	39.8µM	n	n	n	n
